# Hit rate of the full screen: of about 63,000 compounds, about 1,100 (1.7%) were called active. For the sample, actives were picked, then their nearest neighbours and some compounds at random. Potency and affinity values are given separately. Unmarked numbers belong to inactive results. Cut-off read from the data, not from the text of the source: active = cytotoxicity above about 50%; inactive = the rest.
# Experiment: HPDE-C7 pancreatic duct cell viability loss – fluorescence, HTS (AID 430);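 note: cells exposed to compound for 48 hours before viability readout; 0% = vehicle and 100% = reference cytotoxic drug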
# Settings: HPDE-C7 pancreatic duct cells viability, at 10 µM, active compounds read high
row,Structure (SMILES),cytotoxicity
1,Cc1ccc2nc3ccc(N4CCN(C)CC4)nn3c(=O)c2c1,-2.8%
2,CC1(C)Cc2nc3oc4c(=S)nc[nH]c4c3cc2CO1,-4.7%
3,COc1ccc(CNC(=O)CSc2nnc(C)s2)cc1,-6.3%
4,COc1c(Br)cc(Br)cc1/C=N/n1c(C)nnc1C,2.9%
5,O=C(O)c1c[nH]ccc1=O,-18.4%
6,CCOC(=O)N1CCN(C(=O)c2cc3sccc3n2C)CC1,-9.1%
7,CCCOc1ccc(NC2=CC(=O)CC(C)(C)C2)cc1,-2.4%
8,O=C(O)C1C2C=CC3(CN(CC(O)COc4ccccc4)C(=O)C13)O2 (configuration not stated),-8.7%
9,COc1ccc(CCN2CC(C(=O)O)CC2=O)cc1 (configuration not stated),1.2%
10,O=C(Nc1cccnc1)c1ccc(Cl)c(S(=O)(=O)N2CCCCCC2)c1,12.4%
11,CSc1nc(SCC(=O)NCc2ccco2)c2c3c(sc2n1)COC(C)(C)C3,51% (active)
12,COc1ccc(C2C(C(C)=O)=C(C)N=c3s/c(=C/c4ccc5c(c4)OCO5)c(=O)n32)cc1 (configuration not stated),-4.1%
13,C=CCSC1=N/C(=C\C=C\c2ccco2)C(=O)S1,45.9%
14,CCN(CC)c1ccc2c(c1)C(=O)N(C)C2=O,11.6%
15,CCN(C(=O)c1coc(=O)c2ccccc12)c1cc(OC)ccc1OC,-6.4%
16,Cc1cc(NC(=O)c2cnn3c(C(F)F)cc(-c4ccccc4)nc23)no1,-6.1%
17,CCS(=O)(=O)c1nnnn1-c1ccccc1S(C)(=O)=O,33.3%
18,CCOC(=O)c1ccc(NC(=O)CCc2nc(-c3ccccc3)no2)cc1,-1.1%
19,CCOC(=O)c1ccc(Oc2nc(SC)nc(N(C)C)n2)cc1,-23.6%
20,CCC(C)Nc1nc(-c2cccc(OC)c2O)nc2ccccc12 (configuration not stated),107% (active)
21,Cn1c(=O)c(-c2ccccc2)nn2c3ccccc3nc12,-4.7%
22,N#Cc1c(NC(=O)CCN2C(=O)c3ccccc3C2=O)oc(-c2ccccc2)c1-c1ccccc1,18.8%
23,Cc1ccc2cc(CN(Cc3nnnn3Cc3ccco3)CC3CCCO3)c(=O)[nH]c2c1C (configuration not stated),-0.4%
24,COc1ccc(NS(=O)(=O)c2ccc(C)c(C(=O)O)c2)cc1,5%
25,Cn1nnc(NC(=O)c2ccccc2F)n1,-4.8%
26,CN(C(=O)c1cccc(C#N)c1)c1nnc(-c2ccccn2)s1,-2%
27,Cc1ccc(-c2cc(C(=O)N3CCN(c4ncccn4)CC3)c3ccccc3n2)cc1,57.3% (active)
